# LmPK inh – blocks Leishmania mexicana pyruvate kinase activity; Potency, µM (top dose mostly 57.5 µM), actives largely listed as inhibitors; AID 1721; 290,000 tested, 0.37% active; purified LmPK, Kinase-Glo ATP luminescence, 1 h
# Target sequence (Q27686 whole entry, looked up): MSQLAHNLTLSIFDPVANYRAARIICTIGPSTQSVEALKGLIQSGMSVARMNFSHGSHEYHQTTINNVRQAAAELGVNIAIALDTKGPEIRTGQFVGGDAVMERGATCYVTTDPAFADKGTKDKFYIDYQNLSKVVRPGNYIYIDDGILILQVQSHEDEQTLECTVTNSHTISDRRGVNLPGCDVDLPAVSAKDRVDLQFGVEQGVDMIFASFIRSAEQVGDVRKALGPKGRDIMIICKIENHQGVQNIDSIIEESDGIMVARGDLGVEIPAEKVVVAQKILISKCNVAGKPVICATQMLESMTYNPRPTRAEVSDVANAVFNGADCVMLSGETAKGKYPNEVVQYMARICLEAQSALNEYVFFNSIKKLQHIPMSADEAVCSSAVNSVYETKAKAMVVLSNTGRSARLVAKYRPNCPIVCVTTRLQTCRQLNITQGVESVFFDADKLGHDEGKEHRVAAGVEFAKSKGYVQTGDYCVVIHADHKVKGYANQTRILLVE
#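 Purified LmPK (0.1 nM) with 0.5 mM PEP and 0.1 mM ADP in imidazole buffer pH 7.2 with MgCl2/KCl, 1 h at room temperature. ATP formed was read by luciferase luminescence and normalized to no-enzyme and uninhibited controls.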
# Pf growth 96h – P. falciparum growth inhibition at 96 hour, primary screen for plastid delayed-death inhibitors. AID 504834. 320,000 tested, 6.9% active. P. falciparum luciferase reporter growth, 96 h. Potency, µM (top dose mostly 28.7 µM), hits mostly inhibitors
#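 Two-generation exposure (96 h) targets delayed-death phenotype. Reporter parasites carrying integrated firefly luciferase, in red cells at 2% hematocrit and 0.05% parasitemia final, kept at 37 C, 5% CO2; luminescence loss indicates inhibition.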
# CHX counter – counter-screen hit for Shiga toxin inhibitors, cycloheximide; 300,000 tested, 12% active; max response, %; cell reporter, cycloheximide protein synthesis inhibition counterscreen; in the data active = max response mostly above about 13%, no sharp cut-off; inactive = mostly below about 14%; note: read at 38.3 µM for the half of the compounds with a filed dose
# Pf growth 48h – P. falciparum growth inhibition at 48 hours (one generation). P. falciparum luciferase growth in erythrocytes, 48 h. Potency, µM (top dose mostly 28.7 µM), usual class: inhibitors. 310,000 tested, 5.9% active. AID 504832
#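 Growth was read as firefly luciferase luminescence after a 48 h, 37 C, 5% CO2 exposure of compounds to reporter-bearing P. falciparum cultures (0.1% parasitemia, 2% hematocrit final) in Albumax-supplemented RPMI 1640.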
# Shiga toxin inh – Shiga toxin inhibition | AID 2315 | 290,000 tested, 9.2% active | inhibition, % at 38.7 µM | Vero cells, Shiga toxin protein synthesis inhibition reporter; in the data active = inhibition mostly above about 28%, no sharp cut-off; inactive = mostly below about 43%
# Numbers stand for hits; i = inactive; ? = inconclusive; nt = not tested or not shown; + = active, no number; [ ] = dose if it differs, or a comment. This is a sample that favours compounds with a hit; in the whole collection about 22% have one here. Unless noted, calls come from the whole dose curve; as a rule, active = well fitted inhibition curve with a large enough effect; inconclusive = small, poorly fitted or top-dose-only effect, or another doubt; inactive = no such curve, though single readings can be large or run the other way.
SMILES,LmPK inh,Pf growth 96h,CHX counter,Pf growth 48h,Shiga toxin inh
CCOc1ccccc1C(=O)N1CCN=C1SC,i,15µM,i,nt,i
CN(C)CCC(O)(c1ccccc1)c1ccccc1,i,i,i,nt,i
CC(C)CC(=O)NC1(C(F)(F)F)C(=O)Nc2c1c(=O)[nH]c(=O)n2Cc1ccco1 (stereo not given),i,i,i,i,i
COc1ccc(NC(=O)Nc2cnccn2)cc1OC,i,i,i,i,i
C/C=C(/C)C(=O)O[C@H]1CC(C)=CC(=O)[C@@]2(C)CC[C@@](O)(C(C)C)[C@H]12,nt,nt,i,nt,i
Cc1nc2c(-c3ccc(F)cc3)c(C)nn2c(C)c1CCC(=O)Nc1ccccc1F,i,9.3µM,i,?,i
C=CCn1c(NCc2ccc(N(C)C)cc2)nc2ccccc21,i,i,32.9,i,+
O/N=C/c1cc(Cl)ccc1OCc1ccccc1Cl,i,i,i,i,i
COc1cc(Cl)c(C)cc1NC(=O)c1cc(S(=O)(=O)N(C)C)ccc1N1CCCC1,i,2.33µM,i,4.65µM,i
CC(C)c1ccc(C(C(=O)NC2CCCCC2)N(C(=O)c2ccccn2)c2cccnc2)cc1 (stereo not given),i,?,i,10.4µM,i
Cc1cc(C)c(C)c(S(=O)(=O)N2CCN(CC(=O)Nc3ccc([N+](=O)[O-])cc3)CC2)c1C,i,i,i,i,i
c1ccc(Oc2cc(-c3ccccc3)ncn2)cc1,i,i,58.6,i,127.1
CC(C)CN(C(=O)C1=NN(c2ccccc2)C(=O)CC1)c1c(N)n(Cc2ccccc2)c(=O)[nH]c1=O,nt,i,nt,i,nt
Cc1ccccc1COC(=O)CNC(=O)c1sc2ccccc2c1Cl,nt,i,nt,i,nt
Cc1nn(-c2ccccc2)c(Cl)c1/C=N/NC(=O)CNC(=O)c1ccccc1Cl,i,1.85µM,18.2,i,i
O=C(Nc1ccc(-c2csc(-c3ccccc3)n2)cc1)c1ccccc1,i,?,i,?,i
Cc1cc(C(=O)Nc2ncn(Cc3ccc(F)cc3)n2)ccc1[N+](=O)[O-],i,i,i,i,i
CC(C)CCNC(=O)CN(C(=O)CCC(=O)Nc1ccccn1)c1ccc2c(c1)OCO2,i,i,i,i,i
CCOc1cc(/C=C/C(=O)O)ccc1OCc1ccccc1,i[11.5 µM],i,i,i,i
Nn1c(SCc2ccccc2)nc2ccccc21,i,i,69,i,69
O=c1[nH]c(=S)n(C2CC2)c(O)c1C=Nc1ccc2c(c1)OCO2,i,i,13.8,i,i
Cc1oc(-c2ccc(Cl)cc2)cc1C(=O)O,i,i,42.8,i,i
Cc1ccc(O)c(C(=O)c2cc(C(=O)NCCC(C)C)c(=O)n(CCC(C)C)c2)c1,i,3.3µM,i,?,i
CCOc1ccc2oc(C(=O)OCC(=O)NC3CC3)c(C)c2c1,i,i,i,i,i
CC(C)CCNC(=O)CN(C(=O)CCC(=O)Nc1ccccn1)c1ccc2c(c1)OCCO2,i,i,22,i,56
SMILES,LmPK inh,Pf growth 96h,CHX counter,Pf growth 48h,Shiga toxin inh
COc1cccc(-c2csc(N3CCN(C(=S)Nc4ccccc4OC)CC3)n2)c1,i,?,i,?,i
CCc1[nH]nc2c1C(c1cccc(OC(=O)N3CCOCC3)c1)C(C#N)=C(N)O2 (stereo not given),i,i,i,i,i
Clc1ccc(COC(Cn2ccnc2)c2ccc(Cl)cc2Cl)cc1 (stereo not given),i,1.85µM,i,2.08µM,i
COc1ccc(-n2c(N)c(C(=O)NCc3ccco3)c3nc4ccccc4nc32)cc1,i,?,i,?,i
Cc1c(CCC(=O)NCCCn2ccnc2)c(=O)oc2c(C)c3occ(C(C)(C)C)c3cc12,i,9.3µM,i,?,i
Cc1cc(OCC(=O)Nc2ccc3c(c2)OCCO3)ccc1Cl,i,8.28µM,38.7,i,106.9
CCC(C)NC(=S)Nc1ccc2nc(N3CCN(CC)CC3)cc(C)c2c1 (stereo not given),i,?,i,i,i
Cc1ccc(C(=O)NCCCN2CCOCC2)c(C)c1,i,i,20,i,i
Cc1nn(-c2ccccc2)c(Cl)c1/C=N/NC(N)=O,i,i,27.1,i,33.4
CCOC(=O)c1sc(NC(=O)c2ccc(S(=O)(=O)N3CCOCC3)cc2)cc1C,i,5.9µM,i,?,i
O=C(O)C(=O)/C(=C\c1ccccc1)c1ccc2ccccc2n1,i,i,34,nt,89
CC(=O)N1N=C(c2c(-c3ccccc3)c3cc(C)ccc3[nH]c2=O)CC1c1ccco1 (stereo not given),i,5.22µM,i,14.7µM,i
Oc1ccc(N2CCN(c3ccnc4cc(Cl)ccc34)CC2)cc1,i,2.3µM,i,3.3µM,i
OCCCc1nc2ccccc2n1CCOc1ccccc1,i,?,i,?,i
